TDP43 rescue – qHTS of TDP-43 Inhibitors. TDP-43 expressing yeast growth rescue, BacTiter-Glo, 24 h. Potency, µM (doses to about 46.1 µM), for the others: at the highest dose growth rescue (activation), hits mostly activators. 410,000 compounds, 1.8% hits. AID 652104, 2013; note: % of control where 0% means no effect; nearly all actives have a fitted effect of over 50% in size
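Growth rescue of TDP-43-toxic yeast measured as ATP luminescence (BacTiter-Glo). Cells grown to mid-log in raffinose, induced in galactose at OD600=0.02, exposed to compound 24 hr at 30 deg C.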
aSyn yeast inh – qHTS of alpha-syn Inhibitors; Potency, µM (series often up to 46.1 µM), inactives show top-dose growth rescue (activation), actives largely listed as activators; 370,000 compounds, 0.14% hits; Yeast expressing alpha-synuclein, growth rescue, BacTiter-Glo, 24 h; note: % of control where 0% means no effect; nearly all actives have a fitted effect of over 65% in size
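Rescue of yeast growth: cells expressing toxic alpha-synuclein, induced in galactose at OD600 0.02, incubated with compound 24 h at 30 C. ATP luminescence quantified growth; inhibitors of toxicity appear as activators.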
FUS yeast rescue – qHTS for Suppressors of FUS Proteinopathy: Primary screen using FUS-linked yeast assay | S. cerevisiae FUS-expressing, growth rescue, OD600, 24 h | AID 1347120, 2019 | 390,000 compounds, 0.24% hits | Potency, µM (doses to about 76.6 µM), most hits filed as activators;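 note: plate controls were DMSO vehicle for no effect and reference control for full effect; nearly all actives have a fitted effect of over 55% in size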
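FUS-expressing yeast, raffinose-pregrown, induced in 2% galactose minimal medium at OD 0.005; compounds in a dilution series, 24hr at 30C. Growth restoration read as absorbance at 600 nm. CP55940 positive control, DMSO negative.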
Abeta rescue – qHTS for compounds that reverse cellular toxicity of Amyloid beta (A-beta) peptide in yeast: Primary Screen. Potency, µM (highest dose often 46.1 µM), actives largely listed as activators. yeast expressing A-beta42, growth rescue, OD600, 48 h; response scale: 0% DMSO, 100% iron-clioquinol control. 410,000 compounds, 0.063% hits; note: nearly all actives have a fitted effect of over 55% in size
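Growth rescue measured by 600 nm absorbance after 48 h yeast culture at 30 C with compound. Values normalized between DMSO and an equimolar ferric chloride plus clioquinol control.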
Starred values were filed as active, the others as inactive; [ ] = dose if it differs, or a comment. The list is not random: actives were taken first. Their share in the collection is about 2.1%. Calls come from the whole dose curve; as a rule, active = well fitted curve in the direction sought with a large enough effect; inconclusive = small, poorly fitted or top-dose-only effect, or another doubt; inactive = no such curve, though single readings can be large; an effect the other way counts as inactive or inconclusive. Potency is the fitted concentration of half-maximal effect.

What do the screens show for `Cc1nn2c(=O)cc(CSc3ccccc3NC(=O)c3ccccc3F)nc2s1`?
TDP43 rescue: 2%; aSyn yeast inh: -11%; FUS yeast rescue: inactive; Abeta rescue: inactive

What do the screens show for `Cc1cnc(C(=O)Nc2cccc(-c3nnc4n3CCCCC4)c2)cn1`?
TDP43 rescue: 11%; aSyn yeast inh: 1%; FUS yeast rescue: inactive; Abeta rescue: inactive

Results for Cc1ccc(CNC(=O)CN2CCC(C(N)=O)CC2)cc1 ?
TDP43 rescue: -6%; aSyn yeast inh: -5%; FUS yeast rescue: inactive; Abeta rescue: inactive

How did Cc1ccc2[nH]c(-c3cccc(N)c3)cc2c1 do in these assays?
TDP43 rescue: 22µM*; aSyn yeast inh: 12%; FUS yeast rescue: inconclusive; Abeta rescue: inactive

Results for COc1ccc(N2CCN(C(=O)c3cn(C4CCCC4)c(=O)c4c3c3ccccc3n4C)CC2)cc1 ?
TDP43 rescue: 20µM*; aSyn yeast inh: 14%; FUS yeast rescue: inconclusive; Abeta rescue: inactive

What do the screens show for `Cc1cccc(-c2csc(N)c2C(=O)OC(C)C)c1`?
TDP43 rescue: 13µM*; aSyn yeast inh: 8%; FUS yeast rescue: inactive; Abeta rescue: inactive

How did CCc1ccccc1NC(=O)c1cc2sccc2n1C do in these assays?
TDP43 rescue: 13µM*; aSyn yeast inh: -1%; FUS yeast rescue: inactive; Abeta rescue: inactive

What do the screens show for `CN(Cc1ccccc1)c1nc(-c2cccc([N+](=O)[O-])c2)nc2ccccc12`?
TDP43 rescue: 14µM*; aSyn yeast inh: -11%; FUS yeast rescue: inactive; Abeta rescue: inactive

How did Clc1ccccc1-c1nc2ccccc2c2nncn12 do in these assays?
TDP43 rescue: 40µM*; aSyn yeast inh: -3%; FUS yeast rescue: inactive; Abeta rescue: inactive

Results for Cc1ccc2c(c1)N(C(=O)NCc1ccccc1)CCO2 ?
TDP43 rescue: 18µM*; FUS yeast rescue: inactive; Abeta rescue: inactive

What do the screens show for `CS(=O)(=O)c1cc([N+](=O)[O-])c(Sc2nc3ccccc3[nH]2)c([N+](=O)[O-])c1`?
TDP43 rescue: -4%; aSyn yeast inh: 0%; FUS yeast rescue: inactive; Abeta rescue: inactive

What do the screens show for `N#Cc1c2ccccc2nc2ccccc12`?
TDP43 rescue: 11µM*; aSyn yeast inh: inconclusive; FUS yeast rescue: inactive; Abeta rescue: inactive

Results for Cc1ccnn1CC(=O)N/N=C/c1cn[nH]c1-c1ccc(F)cc1 ?
TDP43 rescue: -1%; aSyn yeast inh: 11%; FUS yeast rescue: inactive; Abeta rescue: inactive

Results for COc1ccc(Cl)cc1NC(=O)C1CC(c2ccccc2Cl)=NO1 (stereo unspecified) ?
TDP43 rescue: 9%; aSyn yeast inh: -2%; FUS yeast rescue: inactive; Abeta rescue: inactive

Results for CC(C)CC(=O)NC(=S)NNC(=O)c1ccc([N+](=O)[O-])cc1 ?
TDP43 rescue: 18µM*; aSyn yeast inh: inconclusive; FUS yeast rescue: inactive; Abeta rescue: inconclusive

Results for COc1ccccc1C/C(N)=N/OC(=O)c1ccco1 ?
TDP43 rescue: 10µM*; aSyn yeast inh: -33%; FUS yeast rescue: inactive; Abeta rescue: inactive

How did COc1ccc(-n2c(C)cc(C(=O)CCl)c2C)cc1 do in these assays?
TDP43 rescue: 3.2µM*; aSyn yeast inh: 11%; FUS yeast rescue: inactive; Abeta rescue: inactive

What do the screens show for `COc1cccc(C2CC(c3ccccc3Cl)n3nnnc3N2)c1` (stereo unspecified)?
TDP43 rescue: -6%; aSyn yeast inh: 17%; FUS yeast rescue: inconclusive; Abeta rescue: inactive

How did COc1ccc(C(=O)c2sc(Nc3ccc(NC(C)=O)cc3)nc2C)cc1 do in these assays?
TDP43 rescue: 24%; aSyn yeast inh: -10%; FUS yeast rescue: inactive; Abeta rescue: inactive

How did CCOC(=O)c1ccc(N=C2C(=S)N(c3ccc(C(=O)OCC)cc3)C(=N)N2/N=C/c2ccccc2)cc1 do in these assays?
TDP43 rescue: 0%; aSyn yeast inh: 1%; FUS yeast rescue: 28µM*; Abeta rescue: inactive

Results for CC(NC(=O)Cc1cccs1)c1ccccc1 (stereo unspecified) ?
TDP43 rescue: -2%; aSyn yeast inh: 1%; FUS yeast rescue: inactive; Abeta rescue: inactive

Results for COc1cc2c(cc1OC)CN(c1nc(-c3cccnc3)nc3ccccc13)CC2 ?
TDP43 rescue: 14µM*; aSyn yeast inh: 3%; FUS yeast rescue: inactive; Abeta rescue: inactive

How did CC(C)c1ccc2oc(-c3cc(NC(=O)c4cccnc4)ccc3Cl)nc2c1 do in these assays?
TDP43 rescue: 16µM*; FUS yeast rescue: inactive; Abeta rescue: inactive

Results for COc1ccccc1NC(=O)C(CC(C)C)NC(=O)C1CCCCC1 (stereo unspecified) ?
TDP43 rescue: 17%; aSyn yeast inh: -4%; FUS yeast rescue: inactive; Abeta rescue: inactive

What do the screens show for `C/C(=N\Nc1cc(C(F)(F)F)ccc1Cl)c1ccccc1O`?
TDP43 rescue: 24%; aSyn yeast inh: 0%; Abeta rescue: inactive

How did COc1ccc(-c2nnn(CC(=O)NCc3ccc4c(c3)OCO4)n2)cc1OC do in these assays?
TDP43 rescue: -5%[0.397 µM]; aSyn yeast inh: 3%; FUS yeast rescue: inactive; Abeta rescue: inactive

What do the screens show for `O=C(Nc1ccccn1)c1ccc(COc2ccccc2Cl)o1`?
TDP43 rescue: 22µM*; aSyn yeast inh: -9%; FUS yeast rescue: inactive; Abeta rescue: inactive

What do the screens show for `Cc1cn(C2OC(COC(=O)c3ccccc3)C(O)C2O)c(=O)[nH]c1=O` (stereo unspecified)?
TDP43 rescue: -12%; aSyn yeast inh: 0%; FUS yeast rescue: inactive; Abeta rescue: inactive

Results for CSc1ccccc1NC(=O)c1cc(C(C)C)on1 ?
TDP43 rescue: 11µM*; aSyn yeast inh: 1%; FUS yeast rescue: inactive; Abeta rescue: inactive

What do the screens show for `COc1c(S(=O)(=O)N2CCN(C(=O)c3ccco3)CC2)ccc(Cl)c1Cl`?
TDP43 rescue: 13µM*; aSyn yeast inh: 17%; FUS yeast rescue: inactive; Abeta rescue: inactive

Results for COc1ccc([C@@H]2[C@@H]3C(=O)N(C(C)(C)C)C(=O)[C@@H]3[C@]3(Cc4ccccc4)C(=O)N(c4ccccc4)C(=O)N23)cc1 ?
TDP43 rescue: 15%; aSyn yeast inh: 0%; FUS yeast rescue: inactive; Abeta rescue: inactive

How did Cn1c(N)c(C(C[N+](=O)[O-])c2ccccc2Cl)c(=O)n(C)c1=O (stereo unspecified) do in these assays?
TDP43 rescue: 14µM*; aSyn yeast inh: -25%; FUS yeast rescue: inactive; Abeta rescue: inactive

Results for O=C(CC1C(=O)OCCN1Cc1ccccc1)Nc1cccc(C(F)(F)F)c1 (stereo unspecified) ?
TDP43 rescue: 18µM*; FUS yeast rescue: inactive; Abeta rescue: inactive

Results for O=C(CSC1=NC(=O)C(c2ccccc2)C(=O)N1)Nc1ccccc1Cl (stereo unspecified) ?
TDP43 rescue: -1%; aSyn yeast inh: -4%; FUS yeast rescue: inactive; Abeta rescue: inactive

Screens: PubChem BioAssay, National Center for Advancing Translational Sciences (NCATS)
